Experimental data taken from PubChem BioAssay (Tox21).
Records with an inconclusive call do not appear. Active and inactive are the calls of the source. Unless noted, the call rests on the fitted dose curve; in most records, active means well fitted curve in the direction sought with a large enough effect in the repeat runs; inconclusive means weak or mixed curves; inactive means no such curve, though single readings can be large; an effect the other way counts as inactive or inconclusive.

How the values were obtained:
[1] = qHTS assay to identify small molecule antagonists of the constitutive androstane receptor (CAR) signaling pathway - cell viability counter screen (AID 1224837); further: nearly all actives have a fitted effect of over 45% in size; further: potency means the concentration at half of the fitted maximal effect
Summary of the method: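 Cytotoxicity counter-screen: CellTiter-Fluor fluorescence after 23 h compound exposure (15-point qHTS) in double-stable HepG2-CYP2B6-hCAR cells, with 50 nM CITCO added.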

[2] = biological target: Nuclear receptor subfamily 1 group I member 3 (Homo sapiens) (UniProt Q14994); test: qHTS assay to identify small molecule antagonists of the constitutive androstane receptor (CAR) signaling pathway (AID 1224838);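 further: HepG2 cells stably expressing hCAR with CYP2B6 luciferase reporter stimulated by CITCO; nearly all actives have a fitted effect of over 40% in size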; further: potency means the concentration at half of the fitted maximal effect
Summary of the method: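 Antagonism measured as luciferase signal (ONE-Glo, 30 min, room temperature) in CAR-stimulated cells: HepG2-CYP2B6-hCAR double-stable line exposed 24 hr at 37 C to compound in a 15-point series plus 50 nM CITCO.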

[3] = biological target: Nuclear receptor subfamily 1 group I member 3 (Homo sapiens) (UniProt Q14994); test: qHTS assay to identify small molecule agonists of the constitutive androstane receptor (CAR) signaling pathway (AID 1224839); further: nearly all actives have a fitted effect of over 15% in size; further: potency means the concentration at half of the fitted maximal effect;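 on activation: HepG2 cells stably carrying human CAR and a CYP2B6 luciferase reporter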
Summary of the method: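 Double-stable HepG2 cells (hCAR, CYP2B6-2.2kb) seeded 4 h before compound addition. Exposure 24 h with 0.75 uM PK11195 final. Luciferase detected by ONE-Glo.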

[4] = qHTS assay to identify small molecule antagonists of the estrogen related receptor signaling pathway with the pleiotropic PPARgamma coactivator (PGC) from Tox21 10K library - cell viability counter screen (AID 1224840; active means well fitted cell-killing curve with a large enough effect in the repeat runs, not every such curve was filed as active; further: nearly all actives have a fitted effect of over 40% in size; further: potency means the concentration at half of the fitted maximal effect)
Summary of the method: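 Counter-screen for cytotoxicity: after 17.5 h compound exposure at 37 C, CellTiter-Fluor reagent added to PGC/ERR cells for 30 min and fluorescence read. Cells were seeded at 2,000 per well 6 h before dosing.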

[5] = biological target: Thyrotropin receptor (Homo sapiens) (UniProt P16473); test: qHTS assay to identify small molecule agonists of the thyroid stimulating hormone receptor (TSHR) signaling pathway (AID 1224843; calls by dose curve; further: nearly all actives have a fitted effect of over 45% in size; further: potency means the concentration at half of the fitted maximal effect)
Summary of the method: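 Agonist activity read as cAMP rise via d2/cryptate HTRF competition, 1 h room-temperature detection, in HEK293 cells expressing TSHR. Fifteen-point titrations, each run in triplicate, with a 30 min room-temperature incubation beforehand.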

[6] = qHTS assay to identify small molecule agonists of the hypoxia (HIF-1) signaling pathway - cell viability counter screen (AID 1224844; calls by dose curve; further: nearly all actives have a fitted effect of over 50% in size; further: potency means the concentration at half of the fitted maximal effect)
Summary of the method: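 Cytotoxicity measured by CellTiter-Glo ATP luminescence in the wells also read for beta-lactamase signal. Cells were HRE-bla ME-180 (2,000/well, 0.5% dialyzed FBS), exposed to compounds for 17 h at 37C.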

[7] = qHTS assay to identify small molecule agonists of H2AX (AID 1224845; active means well fitted activation curve with a large enough effect in the signal ratio in the repeat runs, not every such curve was filed as active; the % refers to the signal ratio; further: potency means the concentration at half of the fitted maximal effect)
Summary of the method: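 Phospho-H2AX Ser139 measured by HTRF (ex 320 nm; em 665 and 620 nm) after 24 hr antibody incubation. Compounds, 15 concentrations, 0.76% DMSO, were applied to CHO-K1 cells for 3hr at 37C before lysis.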

[8] = qHTS assay to identify small molecule agonists of the hypoxia (HIF-1) signaling pathway (AID 1224846; active means well fitted activation curve with a large enough effect in the signal ratio in the repeat runs, not every such curve was filed as active; the % refers to the signal ratio)
Summary of the method: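 Compounds added to ME-180 cells carrying hypoxia-response-element beta-lactamase reporter (0.5% dialyzed FBS, 5 h preplating), 17 h at 37C; agonist activity detected by CCF4-AM B/G FRET read-out.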

[9] = qHTS assay to identify small molecule agonists of H2AX - cell viability counter screen (AID 1224847; calls by dose curve; further: nearly all actives have a fitted effect of over 30% in size; further: potency means the concentration at half of the fitted maximal effect)
Summary of the method: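 Quantitative HTS viability measurement: CHO-K1 wild-type cells in serum (10% FBS) medium, short 3 hr drug exposure at 37C with 0.76% DMSO, CellTiter-Glo luminescent detection.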

[10] = qHTS RealTime-Glo MT Cell Viability Assay in HepG2 cells - 24 hour (AID 1224867); further: nearly all actives have a fitted effect of over 50% in size; further: potency means the concentration at half of the fitted maximal effect
Summary of the method: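 Viability was tracked continuously by NanoLuc luminescence from prosubstrate reduced by living HepG2 cells, at successive time points over 40 h of compound exposure. Cells with reagent were preincubated 5 h at 37 °C before compound addition.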

[11] = qHTS RealTime-Glo MT Cell Viability Assay in HEK293 cells - 32 hour (AID 1224868); further: nearly all actives have a fitted effect of over 50% in size; further: potency means the concentration at half of the fitted maximal effect
Summary of the method: (§1)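 Viability tracked continuously by luminescence as live cells reduce a prosubstrate for NanoLuc; HEK293 cells preincubated 5 h, compound-treated at 37 C, and read at 0, 8, 16, 24, 32 and 40 h.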

[12] = A CellTox Green Cytotoxicity Assay to monitor cytotoxicity in HEK293 cells - 0 hour (AID 1224869); further: nearly all actives have a fitted effect of over 50% in size
Summary of the method: (§2)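 Fluorescence from a DNA-binding dye excluded by viable cells was measured repeatedly in the same HEK293 wells (600 cells/well) during continuous compound exposure at 37 C. Each assay gives one read point: 0, 8, 16, 24, 32 or 40 h.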

[13] = qHTS RealTime-Glo MT Cell Viability Assay in HepG2 cells - 40 hour (AID 1224870); further: nearly all actives have a fitted effect of over 50% in size; further: potency means the concentration at half of the fitted maximal effect
Summary of the method: (§3)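 Real-time viability: cells seeded at 600 per well together with NanoLuc and cell-permeant prosubstrate, compounds added after 5 h incubation. Luminescence tracked at 0, 8, 16, 24, 32 and 40 h of exposure.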

[14] = A CellTox Green Cytotoxicity Assay to monitor cytotoxicity in HEK293 cells - 40 hour (AID 1224871); further: nearly all actives have a fitted effect of over 45% in size; further: potency means the concentration at half of the fitted maximal effect
Summary of the method: as §2

[15] = qHTS RealTime-Glo MT Cell Viability Assay in HEK293 cells - 16 hour (AID 1224872); further: nearly all actives have a fitted effect of over 50% in size; further: potency means the concentration at half of the fitted maximal effect
Summary of the method: as §1

[16] = qHTS RealTime-Glo MT Cell Viability Assay in HepG2 cells - 8 hour (AID 1224873); further: nearly all actives have a fitted effect of over 55% in size; further: potency means the concentration at half of the fitted maximal effect
Summary of the method: as §3

[17] = qHTS assay to identify small molecule antagonists of the estrogen related receptor signaling pathway with the pleiotropic PPARgamma coactivator (PGC) from Tox21 10K library (AID 1224841; call rule not given here; further: potency means the concentration at half of the fitted maximal effect)
Summary of the method: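 Luminescence (One-Glo, 30 min at room temperature) after 18 h compound treatment at 37 C of PGC/ERR reporter cells plated at 2,000 cells/well and settled 6 h beforehand.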

[18] = qHTS assay to identify small molecule antagonists of the estrogen related receptor (ERR) signaling pathway from Tox21 library (AID 1224848); further: nearly all actives have a fitted effect of over 50% in size; further: potency means the concentration at half of the fitted maximal effect
Summary of the method: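 Luciferase luminescence (ONE-Glo, 30 min room temperature) was the read-out. Cells of the NTP-supplied ERR line, 2,000 per well, were given 6 h at 37 C before compound addition in DMSO and 18 h exposure at 37 C.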

[19] = qHTS assay to identify small molecule agonists of the estrogen related receptor (ERR) signaling pathway from Tox21 library (AID 1224849; calls by dose curve; further: nearly all actives have a fitted effect of over 15% in size); settings: ERR reporter cell line, ONE-Glo luciferase, 18 h; at 92.4 µM (top of the series) unless noted
Summary of the method: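 Luminescent agonist read-out (One-Glo, 30-minute room-temperature incubation) following 18-hour compound treatment at 37 C of the ERR cell line, which had been plated 6 hours before dosing.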

[20] = qHTS assay to identify small molecule agonists of the estrogen related receptor signaling pathway with the pleiotropic PPARgamma coactivator (PGC) from Tox21 10K library (AID 1224842); further: nearly all actives have a fitted effect of over 15% in size
Summary of the method: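 Luminescence from One-Glo (30 min, room temperature) measured after PGC/ERR cells had 18 h at 37 C with pinned compound (23 nL in DMSO). Cells had been seeded at 2,000 per well and pre-incubated 6 h.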
On the % scale 0 is the no-effect control and ±100 the full control effect.

Sequence of Nuclear receptor subfamily 1 group I member 3 (Homo sapiens) (Q14994 whole entry, looked up): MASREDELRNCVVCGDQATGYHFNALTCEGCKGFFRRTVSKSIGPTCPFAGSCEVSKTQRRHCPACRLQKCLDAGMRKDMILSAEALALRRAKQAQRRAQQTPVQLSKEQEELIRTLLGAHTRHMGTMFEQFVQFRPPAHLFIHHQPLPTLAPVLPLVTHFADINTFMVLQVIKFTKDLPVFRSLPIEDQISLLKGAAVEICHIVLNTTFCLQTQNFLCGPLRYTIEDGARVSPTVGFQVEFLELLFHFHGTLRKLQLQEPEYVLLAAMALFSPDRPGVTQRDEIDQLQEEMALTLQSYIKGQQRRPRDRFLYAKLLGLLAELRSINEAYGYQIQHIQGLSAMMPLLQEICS
Sequence of Thyrotropin receptor (Homo sapiens) (P16473 whole entry, looked up): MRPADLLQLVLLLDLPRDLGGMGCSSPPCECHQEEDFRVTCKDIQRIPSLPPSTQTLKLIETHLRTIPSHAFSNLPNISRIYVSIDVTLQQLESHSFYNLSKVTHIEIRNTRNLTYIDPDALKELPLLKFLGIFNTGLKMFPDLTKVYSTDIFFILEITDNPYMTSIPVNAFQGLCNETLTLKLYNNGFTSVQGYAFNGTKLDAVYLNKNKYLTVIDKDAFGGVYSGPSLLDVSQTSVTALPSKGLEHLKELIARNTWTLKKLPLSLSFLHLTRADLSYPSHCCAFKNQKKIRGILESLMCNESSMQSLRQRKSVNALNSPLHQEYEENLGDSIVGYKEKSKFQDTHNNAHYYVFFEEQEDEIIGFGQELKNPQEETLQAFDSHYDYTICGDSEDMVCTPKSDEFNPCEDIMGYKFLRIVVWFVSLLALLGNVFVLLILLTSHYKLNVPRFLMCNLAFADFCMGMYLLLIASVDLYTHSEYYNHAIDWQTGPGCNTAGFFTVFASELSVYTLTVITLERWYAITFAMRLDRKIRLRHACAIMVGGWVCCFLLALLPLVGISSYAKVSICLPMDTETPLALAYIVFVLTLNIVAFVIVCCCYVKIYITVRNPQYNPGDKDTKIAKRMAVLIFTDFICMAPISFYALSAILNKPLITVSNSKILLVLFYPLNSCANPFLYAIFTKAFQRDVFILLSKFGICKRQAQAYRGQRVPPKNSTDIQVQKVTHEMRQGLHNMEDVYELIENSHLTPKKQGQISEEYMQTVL

[Cl][Dy]([Cl])[Cl]
inactive: Potency [1] | Potency [2] | Potency [3] | Potency [4] | Potency [5] | Potency [6] | Potency [7] | Potency [8] | Potency [9] | Potency [10] | Potency [11] | Potency [12] | Potency [13] | Potency [14] | Potency [15] | Potency [16]

COCCC(=O)OC
inactive: Potency [1] | Potency [2] | Potency [3] | Potency [4] | Potency [5] | Potency [6] | Potency [8] | Potency [9] | Potency [10] | Potency [11] | Potency [12] | Potency [13] | Potency [15] | Potency [16]

Nc1ccc(F)c([N+](=O)[O-])c1
inactive: Potency [1] | Potency [2] | Potency [3] | Potency [4] | Potency [5] | Potency [8] | Potency [9] | activity change, positive = activation [19] -30.4% | Potency [10] | Potency [11] | Potency [12] | Potency [13] | Potency [15] | Potency [16]
active: Potency [17] 30.6 µM | Potency [18] 34.4 µM

Cc1ccc(S(=O)(=O)C(I)I)cc1
active: Potency [1] 34.4 µM | Potency [2] 27.3 µM | Potency [4] 48.6 µM | Potency [5] 3.06 µM | Potency [6] 13.8 µM | Potency [7] 16 µM | Potency [9] 22.5 µM | Potency [18] 61.1 µM | Potency [10] 11 µM | Potency [11] 12.3 µM | Potency [13] 12.3 µM | Potency [14] 19.5 µM | Potency [15] 15.5 µM | Potency [16] 12.3 µM
inactive: Potency [3] | activity change, positive = activation [19] -77.2% | Potency [12]

C=C1C(CCl)(CCl)C2(Cl)C(Cl)C(Cl)C1(Cl)C2(Cl)Cl (centres undefined)
active: Potency [3] 8.53 µM | Potency [4] 53.8 µM | Potency [17] 60.4 µM | Potency [5] 17 µM | Potency [6] 24.3 µM | Potency [7] 99.6 µM | Potency [9] 99.6 µM | Potency [18] 60.4 µM | Potency [15] 48.4 µM
inactive: Potency [1] | Potency [2] | activity change, positive = activation [19] -73.9% | Potency [12] | Potency [13]

CCCCCCCCOC(=O)c1cc(O)c(O)c(O)c1
inactive: Potency [1] | Potency [2] | Potency [3] | Potency [20] | Potency [5] | Potency [6] | activity change, positive = activation [19] -45.2% | Potency [12]
active: Potency [4] 34.4 µM | Potency [9] 89.8 µM | Potency [18] 3.44 µM | Potency [10] 19.5 µM | Potency [11] 11 µM | Potency [16] 17.4 µM

Oc1ccc(C2(c3ccc(O)c(C4CCCCC4)c3)CCCCC2)cc1C1CCCCC1
inactive: Potency [3] | activity change, positive = activation [19] -70.3% | Potency [12] | Potency [14]
active: Potency [1] 27.3 µM | Potency [2] 27.3 µM | Potency [4] 61.1 µM | Potency [17] 54.5 µM | Potency [5] 6.86 µM | Potency [6] 12.3 µM | Potency [7] 22.5 µM | Potency [9] 22.5 µM | Potency [18] 38.6 µM | Potency [10] 34.7 µM | Potency [11] 38.9 µM | Potency [13] 34.7 µM | Potency [15] 43.6 µM | Potency [16] 43.6 µM

CCC(C)(C)c1ccc(CC(C)CN2C[C@@H](C)O[C@@H](C)C2)cc1 (some centres undefined)
inactive: Potency [1] | Potency [2] | Potency [3] | Potency [4] | Potency [17] | activity change, positive = activation [19] -22.5% [at 42.5 µM] | Potency [10] | Potency [11] | Potency [12] | Potency [13] | Potency [16]
active: Potency [6] 23.9 µM | Potency [9] 55.2 µM | Potency [14] 23.9 µM

O=[N+]([O-])c1ccc(O)c2ncccc12
inactive: Potency [1] | Potency [2] | Potency [5] | Potency [6] | Potency [9] | activity change, positive = activation [19] -55.9% [at 42.5 µM] | Potency [10] | Potency [12] | Potency [13] | Potency [15]
active: Potency [3] 11.9 µM | Potency [4] 10.6 µM | Potency [17] 5.31 µM | Potency [18] 5.31 µM | Potency [14] 9.52 µM

Nc1cc([N+](=O)[O-])ccc1Cl
inactive: Potency [1] | Potency [2] | Potency [3] | Potency [4] | Potency [17] | Potency [20] | Potency [5] | Potency [6] | Potency [7] | Potency [8] | Potency [9] | Potency [18] | activity change, positive = activation [19] 1.59% | Potency [10] | Potency [11] | Potency [12] | Potency [13] | Potency [14] | Potency [16]

CN(C[C@@H](CC[N+]12CCC(C3CCCCC3)(CC1)CC2)c1ccc(Cl)c(Cl)c1)C(=O)c1cc(C(F)(F)F)cc(C(F)(F)F)c1
active: Potency [1] 68.6 µM | Potency [2] 54.5 µM | Potency [4] 30.6 µM | Potency [6] 19.5 µM | Potency [9] 50.5 µM | Potency [18] 27.3 µM | Potency [10] 21.9 µM | Potency [11] 2.19 µM | Potency [13] 21.9 µM | Potency [15] 3.09 µM | Potency [16] 24.5 µM
inactive: Potency [3] | Potency [17] | Potency [7] | activity change, positive = activation [19] -78.4% | Potency [12]

Nc1ccc(Oc2cccc(Oc3ccc(N)cc3)c2)cc1
active: Potency [2] 1.37 µM | Potency [17] 8.63 µM | Potency [7] 113 µM | Potency [18] 4.33 µM
inactive: Potency [1] | Potency [3] | Potency [4] | Potency [5] | Potency [6] | Potency [8] | activity change, positive = activation [19] -57.1% | Potency [12] | Potency [13] | Potency [14] | Potency [15] | Potency [16]
